Screening data: PubChem BioAssay, National Center for Advancing Translational Sciences (NCATS)
Shown are actives, neighbours in structure and some others; about 12% of the full set was active somewhere.
Pf growth 96h: inhibits malaria parasite growth, 96 h. Potency, µM (titrated, usually from 28.7 µM), for inactives: at the top dose activity change, negative = inhibition, actives largely listed as inhibitors. P. falciparum luciferase reporter growth, 96 h. 320,000 tested, 6.9% active; also: % is scaled to controls: 0 for no effect and ±100 for the full control effect
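Two parasite generations (96 h, 37 C, 5% CO2) of compound exposure in infected erythrocytes (0.05% parasitemia, 2% hematocrit). Luciferase-reporter P. falciparum; decreased luminescence indicates inhibited growth, aimed at apicoplast-acting delayed death.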
Pf growth 48h: P. falciparum growth inhibition at 48 hours (one generation) | P. falciparum luciferase growth in erythrocytes, 48 h | Potency, µM (top dose mostly 28.7 µM), without a hit: at the top dose activity change, negative = inhibition, usual class: inhibitors | 310,000 tested, 5.9% active | AID 504832; also: % is scaled to controls: 0 for no effect and ±100 for the full control effect
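Luciferase-expressing parasites in RBCs, 2% Hct / 0.1% parasitemia final; RPMI 1640 + 0.5% Albumax; 37 C, 5% CO2, one generation; luminescence read-out, lower signal = inhibition.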
Sm TGR block: S. mansoni TGR enzyme inhibition; AID 485364; 360,000 tested, 3% active; purified TGR, DTNB reduction, TNB absorbance 405 nm; Q962Y6; Potency, µM (titrated, usually from 114 µM), for the others: at the highest dose activity change, negative = inhibition, usual class: inhibitors; also: % is scaled to controls: 0 for no effect and ±100 for the full control effect; nearly all actives have a fitted effect of over 60% in size
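First, TGR (20 nM dispensed) and NADPH were mixed with compound. Second, a 15 min room-temperature incubation followed. Third, further NADPH and then DTNB were added to start the reaction. Finally, TNB absorbance was monitored kinetically.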
SARS PLpro yeast: blocks SARS-CoV papain-like protease in a yeast assay; S. cerevisiae expressing SARS-CoV PLpro, growth rescue; Potency, µM (titrated, usually from 32.9 µM), inactives show top-dose activity, positive = growth rescue, hits mostly activators; 330,000 tested, 0.19% active; AID 485353; calls by dose curve; also: 0% is about no effect; nearly all actives have a fitted effect of over 55% in size
The depositor's hits bear a star; i = inactive; ? = inconclusive; nt = no result given; [ ] = remark or other dose. Unless noted, calls follow the shape of the dose curve; as a rule, active = well fitted curve in the direction sought with a large enough effect; inconclusive = small, poorly fitted or top-dose-only effect, or another doubt; inactive = no such curve, though single readings can be large; an effect the other way counts as inactive or inconclusive. Potency is read from the fitted curve at half-maximal effect.

SMILES | Pf growth 96h | Pf growth 48h | Sm TGR block | SARS PLpro yeast
[O-]/C(=C(\C(=S)Nc1cccc2ccccc12)[n+]1ccccc1)c1ccc(OC(F)F)cc1 | 14.7µM* | ? | -7.4% | -3.1%
COc1cc2sc(-c3ccc(S(C)(=O)=O)cc3)c(-c3ccc4c(c3)OCO4)c2cc1OC | nt | nt | nt | -1.0%
Cc1ccc(C2/C(=C(/O)c3ccc(Br)cc3)C(=O)C(=O)N2Cc2ccco2)o1 (configuration not stated) | nt | ? | 7.94µM* | -9.4%
O=C1NC(=O)C(=Cc2cc3c(cc2[N+](=O)[O-])OCO3)C(=O)N1 | 0.1% | 20.7% | ? | -0.2%
O=S(=O)(CC(CN1CCCC1)N1CCCC1)c1ccc2ccccc2c1 (configuration not stated) | 4.15µM* | ? | 15.8µM* | 3.2%
CCNc1nc(NCC)nc(-n2nc(C)cc2C)n1 | 2.08µM* | 4.15µM* | 4.3% | -2.5%
O=C(NCC(c1ccco1)N1CCc2ccccc21)C(=O)Nc1ccccc1F (configuration not stated) | 14.2% | ? | 4.4% | -24.9%
COc1ccc(N(CC(=O)NCCSCc2ccco2)S(=O)(=O)c2ccccc2)cc1 | 9.1% | ? | ? | 0.2%
COc1ccc(CCC(=O)Nc2ccc(Cl)c(S(=O)(=O)N3CCCC3)c2)cc1 | ? | 9.28µM* | 1.6% | 1.6%
CCOc1ccc(-c2c(C)n(-c3ccc(OCC)cc3)c3[n+]2CCCCC3)cc1 | ? | 0.415µM* | ? | -1.4%
COc1ccccc1CNC(=O)C1CCCC1 | -3.4% | 1.1% | 7.2% | -2.8%
CCCCCN(C(=O)CCC(=O)OCc1ccccc1F)c1c(N)n(CCCC)c(=O)[nH]c1=O | 40.3% | ? | 8.6% | -2.3%
CCOC(=O)c1c(-c2ccc(C)o2)csc1NC(=O)CSc1ncn[nH]1 | 14.7µM* | nt | 20µM* | -16.8%
Clc1ccccc1Cc1noc(CN2CCN(Cc3ccccn3)CC2)n1 | ? | -14.6% | 17.8µM* | 0.6%
O=C(NCCCN1CCOCC1)c1ccccc1 | 36.9% | 22.7% | -3.6% | 5.1%
Cc1ccc(-c2nnc(N3CCN(C(=O)CSc4ncn[nH]4)CC3)c3ccccc23)cc1 | nt | 10.4µM* | 3.5% | 7.6%
C[C@@H]1C(=O)OC[C@H]1NC(=O)OCc1ccccc1 | 69.2% | ? | 1.2% | 1.1%
CC(C)OC(=O)/C(=C\c1ccc2c(c1)c1ccccc1n2C)NC(=O)c1ccccc1 | 22.7% | 4.15µM* | 16.1% | 8.4%
O=C(c1ccccc1)c1cc2ccc(O)cc2oc1=O | 0.165µM* | 47.5% | -12.3% | -19.2%
Cc1cc(O)c(CN2CCN(c3ccccc3)CC2)cc1C | nt | 1.47µM* | -2.4% | 1.1%
COc1cccc(C(=O)NCc2cn3ccccc3n2)c1 | nt | nt | 2.1% | nt
CC(C)Sc1nc2sc3c(c2c2nnc(SCC(=O)NCc4ccco4)n12)CCCC3 | ? | 6.57µM* | ? | 0.7%
COc1ccc(NC(=S)NC(NC(=O)/C=C/c2ccccc2)C(Cl)(Cl)Cl)cc1 (configuration not stated) | 2.33µM* | ? | 2.1% | -6.2%
COc1ccc(C(=O)Nc2ccc(Br)cc2F)cc1S(=O)(=O)N1CCCC1 | 10.4µM* | ? | 3.5% | -3.5%
Oc1ccc(Br)cc1Cn1nnc2ccccc21 | -7.0% | ? | 3.5% | -6.6%
SMILES | Pf growth 96h | Pf growth 48h | Sm TGR block | SARS PLpro yeast
O=C(O)C1=C[C@@H](c2ccccc2)C[C@@H](OCc2ccc(CO)cc2)O1 | 34.1% | ? | ? | -1.5%
Nc1nc(N2CCN(C/C=C/c3ccccc3)CC2)nc2ccccc12 | -2.2% | 11.7µM* | -5.2% | -1.3%
O=C(CNC(=O)c1ccccn1)N=Nc1c(O)[nH]c2ccccc12 | -7.4% | ? | 11.6% | -4.4%
CCc1ccc(OCC(=O)O/N=C(\N)c2ccncc2)c(Br)c1 | 7.38µM* | 178.8% | 1.0% | -14.0%
COc1cccc(NC(=S)/C(=C(\[O-])c2ccc(OC(F)F)cc2)[n+]2ccccc2)c1 | ? | i | -23.9% | 1.3%
CC(C)C[C@H](NC(=O)c1nc[nH]c1C(=O)NCC(=O)OCc1ccccc1)C(=O)OCc1ccccc1 | ? | 4.65µM* | -7.1% | 3.3%
Clc1ccc(CCNC(c2cccc(Cl)c2)c2nnc(-c3ccccc3)o2)cc1 (configuration not stated) | nt | nt | 0.5% | nt
COc1ccccc1OCCNS(=O)(=O)c1ccc2oc3ccccc3c2c1 | 10.4µM* | -18.4% | 0.3% | -21.0%
COc1ccc(Oc2nc(-c3ccccc3)ncc2S(=O)(=O)c2ccccc2)cc1 | ? | 14.7µM* | 5.8% | -0.7%
c1ccc(Cc2nnc(-c3ccccc3)o2)cc1 | 19.1% | 84.4% | 4.6% | -3.5%
Cc1cc(SCC(=O)NC(=O)NCc2ccco2)nc2c(C)cccc12 | 71.3% | -19.0% | ? | -7.6%
COc1ccc(CNC(=O)[C@H](Cc2ccccc2)NC(=O)C2CCN(C(=O)[C@H](C)N)CC2)cc1 | 10.1% | -7.3% | -35.0% | -5.9%
O=C(c1cc(-c2ccncc2)nc2ccccc12)N1CCN(S(=O)(=O)/C=C/c2ccccc2)CC1 | ? | 1.85µM* | 4.6% | 17.2%
Cc1ccc(NS(=O)(=O)c2ccc3nc(-c4ccccc4)[nH]c3c2)c(Cl)c1 | nt | nt | -2.9% | nt
Cc1ccc(Cn2c(CNS(=O)(=O)c3ccc(C(C)(C)C)cc3)nc3cccnc32)cc1 | nt | nt | -4.0% | nt
COc1ccc(NC(=O)CN(C)C(=O)c2ccc3[nH]c4c(c3c2)CC(C)CC4)cc1 (configuration not stated) | -6.6% | 6.3% | 1.4% | 0.1%
Cc1cc(=O)oc2c(C)c3occc3cc12 | 64.6% | ? | -0.8% | -2.3%
COc1ccc(-c2cc(NCc3ccc(C)cc3)n3cnnc3n2)cc1 | nt | nt | -4.8% | nt
Cc1cccc(Nc2nc(N)nc(CN3CCN(c4ccccc4)CC3)n2)c1 | nt | ? | -1.7% | 2.0%
C=CCN(Cc1nc(-c2ccccc2)no1)C(=O)c1ccco1 | 10.7% | -3.1% | -3.6% | 2.8%
CCCCNc1cc(C)nc(NCc2ccccc2)n1 | 0.828µM* | 1.47µM* | -3.1% | -11.9%
Cc1c(NC(=O)C(C)Oc2ccc(Br)cc2)c(=O)n(-c2ccccc2)n1C (configuration not stated) | nt | nt | nt | 2.2%
CCc1ccc2c(c1)c1nnc(NN)nc1n2C | ? | 11.7µM* | -14.3% | -1.7%
Cc1cccc(C(=O)Nc2ccc3c(c2)CC2(C(=O)N(C)C(=O)N(C)C2=O)C2CCCN32)c1 (configuration not stated) | 8.28µM* | ? | ? | -1.6%
O=C(CSc1nc2ccccc2c2c1CCCC2)N1CCOCC1 | 9.28µM* | 2.8% | 6.2% | -3.5%
Cc1ccccc1CN1C(=O)c2ccccc2Sc2ccc(C(=O)NCc3ccccc3)cc21 | nt | nt | 13.7% | nt
CCCNC(=O)c1ccccc1NC(=O)c1ccc(CSc2ccccc2)cc1 | ? | 13.1µM* | 2.1% | -26.5%
COc1ccc(CNC(=O)CCCOc2cc(=O)n(C)c3ccccc23)cc1 | 88.6% | nt | 1.0% | -4.9%
COC(=O)c1ccc(C2Nc3cccc4cccc(c34)N2)cc1 | 23.3% | ? | ? | -2.7%
CCc1ccc(NC(=O)c2cc3c(=O)n(Cc4cccs4)ccc3nc2C)cc1 | nt | nt | 8.6% | nt
